Assay results from PubChem BioAssay (Tox21).
Records with an inconclusive call do not appear. The source made the active and inactive calls. Unless noted, calls follow the shape of the dose curve; as a rule, active = well fitted curve in the direction sought with a large enough effect in the repeat runs; inconclusive = weak or mixed curves; inactive = no such curve, though single readings can be large; an effect the other way counts as inactive or inconclusive.

What was measured:
[1] = qHTS assay to identify small molecule antagonists of the estrogen receptor alpha (ER-alpha) signaling pathway using the BG1 cell line in the presence of 0.1 nM 17-beta-estradiol - cell viability counter screen (AID 1259241); also: nearly all actives have a fitted effect of over 40% in size
Outline: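 Cells were plated and left 24 hr, compounds in DMSO were pinned in, 17beta-estradiol was added to 0.1 nM final, and after 22 hr CellTiter-Fluor reagent was added for 30 min before fluorescence was read.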

[2] = qHTS assay to identify small molecule antagonists of the androgen receptor (AR) signaling pathway using the MDA cell line in the presence of 0.5 nM R1881 - cell viability counter screen (AID 1259242); also: nearly all actives have a fitted effect of over 45% in size
Outline: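 qHTS format. MDA-kb2 (MMTV-luc, AR/GR responsive) + cpd + 0.5 nM R1881 final, 16 hr 37C/0% CO2 → CellTiter-Fluor 30 min → fluorescence intensity.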

[3] = target: Estrogen receptor (Homo sapiens) (UniProt P03372); test: qHTS assay to identify small molecule antagonists of the estrogen receptor alpha (ER-alpha) signaling pathway using the BG1 cell line in the presence of 0.1 nM 17-beta-estradiol (AID 1259244); also: nearly all actives have a fitted effect of over 50% in size
Outline: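 Reporter is a stably transfected luciferase under four estrogen responsive elements in VM7Luc4E2 cells expressing native full-length ER-alpha; inhibition of 0.1 nM (final) 17beta-estradiol-driven signal over 22 h is read by luminescence.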

[4] = qHTS assay to identify small molecule HDAC inhibitors (AID 1259364); also: potency is read from the fitted curve at half-maximal effect;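 also: wild-type HCT-116 cells with endogenous class I/II HDAC activity; nearly all actives have a fitted effect of over 45% in size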; as to activity change, negative = inhibition: top concentration of the series differs between compounds
Outline: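 Quantitative high-throughput format: overnight-seeded HCT-116 cells got compounds for 2 hr at 37C; HDAC-Glo I/II reagent added, 30 min RT, luminescence measured.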

[5] = qHTS assay to identify small molecule HDAC inhibitors - cell viability counter screen (AID 1259365); also: series mostly up to about 92 µM; nearly all actives have a fitted effect of over 50% in size
Outline: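 Counter screen in wild-type HCT-116 cells: compounds dissolved in DMSO are pin-transferred onto overnight-plated cells and left 2hr at 37C. ATP-based CellTiter-Glo luminescence then measures viable cells.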

[6] = qHTS assay to identify small molecule agonists of the sonic hedgehog signaling (Shh) pathway - cell viability counter screen (AID 1259366); also: nearly all actives have a fitted effect of over 50% in size
Outline: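 Cells are plated at 2,000 per well and left 4hr at 37C, 5% CO2 before compound addition. After 23hr of treatment, CellTiter-Fluor reagent is added for 1hr at 37C and fluorescence is measured.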

[7] = qHTS assay to identify small molecule agonists of the sonic hedgehog signaling (Shh) pathway (AID 1259368; calls by dose curve;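 also: NIH/3T3-derived 3T3Gli1-Luc cells carrying a stable Gli1-driven firefly luciferase reporter; series mostly up to about 92 µM; nearly all actives have a fitted effect of over 15% in size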)
Outline: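 Quantitative high-throughput format using a Gli1-driven firefly luciferase reporter line derived from NIH/3T3 cells. After a 24 hr compound treatment at 37 C and 5% CO2, luminescence reported Gli1 response element activity.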

[8] = qHTS assay to identify small molecule antagonists of the sonic hedgehog signaling (Shh) pathway (AID 1259369; calls by dose curve; also: nearly all actives have a fitted effect of over 45% in size)
Outline: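 Stable Gli1-Luc reporter NIH/3T3 clone; quantitative HTS in stimulated mode with conditioned medium. Luminescence measured after 24hr compound treatment at 37 C.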

[9] = target: Estrogen receptor beta (Homo sapiens) (UniProt Q92731); test: qHTS assay to identify small molecule agonists of the estrogen receptor beta (ER-beta) signaling pathway (AID 1259377; active = well fitted activation curve with a large enough effect in the signal ratio in the repeat runs, not every such curve was filed as active; the % refers to the signal ratio)
Outline: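 Agonist mode cell assay in GripTite HEK293T cells expressing an ER-beta fusion that drives beta-lactamase from an Upstream Activator Sequence; 16 hr compound exposure at 37C, then 2 h LiveBLAzer B/G FRET substrate at room temperature, fluorescence read-out.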

[10] = target: Estrogen receptor beta (Homo sapiens) (UniProt Q92731); test: qHTS assay to identify small molecule antagonists of the estrogen receptor beta (ER-beta) signaling pathway (AID 1259378; active = well fitted inhibition curve with a large enough effect in the signal ratio in the repeat runs, not every such curve was filed as active; the % refers to the signal ratio)
Outline: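 ER-beta-UAS-bla HEK293T cells in 2% charcoal-stripped FBS medium treated with compound plus 1nM final 17-beta-estradiol for 16 hr at 37C. Beta-lactamase reporter read by FRET substrate fluorescence after 2 hours at room temperature.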

[11] = qHTS assay to identify small molecule agonists of the estrogen receptor beta (ER-beta) signaling pathway - cell viability counter screen (AID 1259380); also: nearly all actives have a fitted effect of over 30% in size
Outline: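 Steps: plate ER-beta-UAS-bla HEK293T cells, rest 6 hr; add compounds in DMSO; incubate 16 hr at 37C, 5% CO2; add FRET substrate 2 hr; add CellTiter-Glo, wait 30 min at room temperature; read luminescence.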

[12] = qHTS assay to identify small molecule antagonists of the estrogen receptor beta (ER-beta) signaling pathway - cell viability counter screen (AID 1259382); also: series mostly up to about 92 µM; nearly all actives have a fitted effect of over 55% in size
Outline: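 Viability is scored by CellTiter-Glo luminescence (30 min, room temperature) in ER-beta-UAS-bla HEK293T wells already read for reporter fluorescence. Compound exposure lasts 16 hr at 37C alongside 1nM 17-beta-estradiol in charcoal-stripped serum medium.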

[13] = target: Estrogen receptor (Homo sapiens) (UniProt P03372); test: qHTS assay to identify small molecule agonists of the estrogen receptor alpha (ER-alpha) signaling pathway in the presence of an antagonist (AID 1259383; calls by dose curve; also: top concentration of the series differs between compounds; nearly all actives have a fitted effect of over 15% in size)
Outline: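 Readout was ERE-driven luciferase luminescence in VM7Luc4E2 cells, which express full-length ER-alpha endogenously. Compounds were tested at 15 concentrations for 22hr alongside 10.0nM ICI-182,780 (final concentration).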

[14] = qHTS assay to identify small molecule agonists or antagonists of the thyroid stimulating hormone receptor (TSHR) signaling pathway - wild type cell line counter screen (AID 1259384; calls by dose curve)
Outline: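 Wild-type Hek293 cells, 800/well, 18 h at 37C, then compound with Ro20-1724 for 30 min RT. cAMP by HTRF (cAMP-d2/anti-cAMP cryptate), 1 h RT, fluorescence read. 15 concentrations, triplicates.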

[15] = qHTS assay to identify small molecule antagonists of the sonic hedgehog signaling (Shh) pathway - cell viability counter screen (AID 1259367); also: nearly all actives have a fitted effect of over 55% in size
Outline: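 Tox21 library chemicals were tested on a Gli1-Luc NIH/3T3 clone (2,000 cells/well) stimulated by conditioned medium; viability was quantified as fluorescence from CellTiter-Fluor reagent added at 23 hr.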

[16] = qHTS assay to identify small molecule agonists of the androgen receptor (AR) signaling pathway in the presence of an antagonist - cell viability counter screen (AID 1259379);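 also: MDA-kb2 human breast cancer cells carrying an MMTV luciferase reporter; series mostly up to about 92 µM; nearly all actives have a fitted effect of over 25% in size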
Outline: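 Nilutamide-containing (3.0uM final) MDA-kb2 cultures, 3,000 cells/well, were treated with compounds across 15 concentrations. After 16 hr at 37C with no CO2, cell viability was determined by CellTiter-Fluor fluorescence in the luciferase assay wells.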

[17] = target: Androgen receptor (Homo sapiens) (UniProt P10275); test: qHTS assay to identify small molecule agonists of the androgen receptor (AR) signaling pathway in the presence of an antagonist (AID 1259381; calls by dose curve; also: nearly all actives have a fitted effect of over 15% in size)
Outline: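 Reporter-gene luminescence from MDA-kb2 cells exposed 16hr at 37C (0% CO2) to 15-point compound titrations with 3.0uM final nilutamide as AR antagonist.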

[18] = target: Thyrotropin receptor (Homo sapiens) (UniProt P16473); test: qHTS assay to identify small molecule antagonists of the thyroid stimulating hormone receptor (TSHR) signaling pathway (AID 1259385; calls by dose curve; also: nearly all actives have a fitted effect of over 20% in size)
Outline: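 TSHR-HEK293 cells (800/well) plated 18 h, then compounds with Ro20-1724 and TSH at 1.5 ng/mL final, 30 min at room temperature. cAMP quantified by HTRF (cAMP-d2/anti-cAMP-cryptate, 1 h); 15 concentrations in triplicate.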
% is scaled to controls: 0 for no effect and ±100 for the full control effect.

Thyrotropin receptor (Homo sapiens), sequence (P16473 whole entry, looked up): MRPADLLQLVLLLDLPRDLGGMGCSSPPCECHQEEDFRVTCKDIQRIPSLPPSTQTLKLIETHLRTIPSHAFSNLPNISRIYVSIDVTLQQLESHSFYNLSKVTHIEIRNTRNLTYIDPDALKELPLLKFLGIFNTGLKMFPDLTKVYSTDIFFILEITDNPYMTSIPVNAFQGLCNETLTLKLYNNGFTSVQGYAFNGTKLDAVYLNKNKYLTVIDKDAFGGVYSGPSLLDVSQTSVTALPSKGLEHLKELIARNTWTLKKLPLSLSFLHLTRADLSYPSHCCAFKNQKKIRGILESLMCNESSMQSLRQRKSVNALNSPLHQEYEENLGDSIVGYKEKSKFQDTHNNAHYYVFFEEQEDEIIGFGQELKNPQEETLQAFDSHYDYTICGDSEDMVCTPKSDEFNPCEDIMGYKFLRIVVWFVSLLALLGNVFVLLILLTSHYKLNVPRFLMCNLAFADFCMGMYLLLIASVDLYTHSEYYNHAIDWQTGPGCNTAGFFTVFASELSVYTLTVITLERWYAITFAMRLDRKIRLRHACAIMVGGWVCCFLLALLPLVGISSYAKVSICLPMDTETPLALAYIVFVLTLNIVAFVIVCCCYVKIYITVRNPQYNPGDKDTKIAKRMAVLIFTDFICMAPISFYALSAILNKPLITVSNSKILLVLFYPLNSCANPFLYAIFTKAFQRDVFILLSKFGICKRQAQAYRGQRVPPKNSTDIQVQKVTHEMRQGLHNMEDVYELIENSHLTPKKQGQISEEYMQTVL
Estrogen receptor (Homo sapiens), sequence (P03372 whole entry, looked up): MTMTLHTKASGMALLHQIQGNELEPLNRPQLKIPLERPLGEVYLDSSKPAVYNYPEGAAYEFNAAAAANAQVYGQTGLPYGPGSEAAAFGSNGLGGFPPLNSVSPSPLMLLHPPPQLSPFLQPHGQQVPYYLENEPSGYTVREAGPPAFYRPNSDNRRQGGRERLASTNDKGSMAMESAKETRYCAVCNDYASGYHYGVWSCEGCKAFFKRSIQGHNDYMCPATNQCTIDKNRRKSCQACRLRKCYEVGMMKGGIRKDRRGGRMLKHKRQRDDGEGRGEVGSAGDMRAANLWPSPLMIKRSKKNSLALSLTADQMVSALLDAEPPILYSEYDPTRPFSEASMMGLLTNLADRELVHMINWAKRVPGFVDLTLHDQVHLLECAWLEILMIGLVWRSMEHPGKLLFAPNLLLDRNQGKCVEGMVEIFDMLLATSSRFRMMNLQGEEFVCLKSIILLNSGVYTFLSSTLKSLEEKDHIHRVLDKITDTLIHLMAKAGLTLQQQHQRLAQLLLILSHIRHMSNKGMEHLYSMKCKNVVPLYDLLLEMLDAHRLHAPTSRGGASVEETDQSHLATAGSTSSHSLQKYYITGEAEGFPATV
Estrogen receptor beta (Homo sapiens), sequence (Q92731 whole entry, looked up, the tested form may be a part): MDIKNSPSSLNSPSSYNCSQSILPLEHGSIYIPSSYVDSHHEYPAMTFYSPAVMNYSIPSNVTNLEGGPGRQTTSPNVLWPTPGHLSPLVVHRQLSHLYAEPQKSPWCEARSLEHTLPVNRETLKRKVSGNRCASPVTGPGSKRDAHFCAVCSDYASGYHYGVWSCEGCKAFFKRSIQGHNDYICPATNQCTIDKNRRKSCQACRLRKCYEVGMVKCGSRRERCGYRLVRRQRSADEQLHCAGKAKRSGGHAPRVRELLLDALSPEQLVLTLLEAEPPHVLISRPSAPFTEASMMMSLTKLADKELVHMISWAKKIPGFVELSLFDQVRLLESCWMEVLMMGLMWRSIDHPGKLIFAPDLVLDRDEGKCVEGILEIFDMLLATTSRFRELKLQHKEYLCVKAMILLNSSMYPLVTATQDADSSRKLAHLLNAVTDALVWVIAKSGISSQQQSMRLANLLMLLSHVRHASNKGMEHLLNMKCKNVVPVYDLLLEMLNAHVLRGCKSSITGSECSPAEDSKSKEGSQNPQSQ
Androgen receptor (Homo sapiens), sequence (P10275 whole entry, looked up): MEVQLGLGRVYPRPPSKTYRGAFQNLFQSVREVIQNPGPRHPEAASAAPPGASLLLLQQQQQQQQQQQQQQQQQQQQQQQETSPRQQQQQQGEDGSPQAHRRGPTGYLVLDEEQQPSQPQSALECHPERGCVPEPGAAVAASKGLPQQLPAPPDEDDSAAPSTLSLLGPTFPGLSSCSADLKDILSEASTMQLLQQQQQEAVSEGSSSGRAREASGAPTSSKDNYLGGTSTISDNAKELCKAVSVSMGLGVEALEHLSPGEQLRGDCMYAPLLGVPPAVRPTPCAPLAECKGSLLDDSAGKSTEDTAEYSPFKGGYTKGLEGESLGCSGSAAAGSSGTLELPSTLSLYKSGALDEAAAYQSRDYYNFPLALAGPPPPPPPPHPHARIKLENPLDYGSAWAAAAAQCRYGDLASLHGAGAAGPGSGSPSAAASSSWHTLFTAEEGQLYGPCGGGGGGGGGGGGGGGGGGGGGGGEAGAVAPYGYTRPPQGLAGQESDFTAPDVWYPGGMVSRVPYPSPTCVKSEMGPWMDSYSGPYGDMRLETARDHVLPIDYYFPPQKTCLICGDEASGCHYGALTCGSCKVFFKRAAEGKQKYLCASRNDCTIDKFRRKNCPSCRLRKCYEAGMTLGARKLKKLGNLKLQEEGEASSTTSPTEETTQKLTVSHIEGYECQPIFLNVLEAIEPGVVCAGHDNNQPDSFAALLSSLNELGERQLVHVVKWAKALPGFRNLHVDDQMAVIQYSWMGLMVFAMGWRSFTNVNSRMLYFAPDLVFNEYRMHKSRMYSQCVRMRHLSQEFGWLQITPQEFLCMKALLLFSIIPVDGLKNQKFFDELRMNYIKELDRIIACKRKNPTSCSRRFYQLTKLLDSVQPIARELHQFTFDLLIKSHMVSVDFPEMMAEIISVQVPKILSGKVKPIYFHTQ

COC(=O)Nc1nc2ccc(C(=O)C3CC3)cc2[nH]1
inactive: Potency [1] | Potency [2] | Potency [3] | Potency [5] | Potency [6] | Potency [7] | Potency [8] | Potency [9] | Potency [10] | Potency [11] | Potency [12] | Potency [13] | Potency [14]
active: Potency [4] 23.7 µM

CCN(CC)c1cccc(O)c1
inactive: Potency [1] | Potency [2] | Potency [3] | Potency [4] | Potency [5] | Potency [15] | Potency [8] | Potency [10] | Potency [16] | Potency [11] | Potency [17] | Potency [12] | Potency [13] | Potency [14]

CC1=CC[C@@H]2C[C@H]1C2(C)C
inactive: activity change, negative = cytotoxicity [1] 3.19% [at 19 µM] | viability change, negative = cytotoxic [2] 1.84% [at 19 µM] | activity change, negative = inhibition [3] 11.8% [at 19 µM] | activity change, negative = inhibition [4] 0.0628% [at 19 µM] | activity change, negative = cytotoxicity [5] -0.126% [at 19 µM] | viability change, negative = cytotoxic [15] -2.9% [at 19 µM] | activity change [7] 0.102% [at 18.9 µM, hits give high values] | activation [9] -1.23% [at 19 µM] | activity, negative = inhibition [10] -3.84% [at 19 µM] | activity change, negative = cytotoxicity [16] 0.221% [at 19 µM] | activity change, negative = cytotoxicity [12] 4.03% [at 19 µM] | cAMP activity change [14] -1.96% [at 18.9 µM, hits give high values] | activity change, negative = inhibition [18] 8.95% [at 19 µM]

O=P(O)(O)Oc1ccccc1
inactive: Potency [1] | Potency [2] | Potency [3] | Potency [4] | Potency [5] | Potency [6] | Potency [15] | Potency [7] | Potency [9] | Potency [10] | Potency [16] | Potency [11] | Potency [12] | Potency [14] | Potency [18]

COc1cc(S(=O)(=O)Nc2ccccc2)c(OC)cc1N
inactive: Potency [1] | Potency [2] | Potency [3] | Potency [4] | Potency [5] | Potency [6] | Potency [15] | Potency [7] | Potency [8] | Potency [9] | Potency [10] | Potency [16] | Potency [12] | Potency [13] | Potency [14] | Potency [18]

c1ccc(CCCc2ccncc2)cc1
active: Potency [4] 27.3 µM
inactive: Potency [1] | Potency [2] | Potency [3] | Potency [5] | Potency [6] | Potency [15] | Potency [7] | Potency [8] | Potency [9] | Potency [16] | Potency [11] | Potency [12] | Potency [13] | Potency [14]
